Several values for one entry are separate records, joined by “and”; a condition that tells them apart may be missing. Equal values may be shown once. Where a name gives a salt, the structure may show the parent alone.
How the values were obtained:
Test in all cases: cell viability relative to vehicle control; higher = less cytotoxic
Settings in all cases: 10 µM
K562 = test system: K562
Method in brief: (§1)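 Mutant clones made by CRISPR editing and their isogenic wild-type counterparts, from four leukaemia lines, were exposed to a single 10 µM dose of each library compound for 48 h. The supernatant was then removed and CellTiter-Glo luminescence was read. Viability was reported as percent of the on-plate vehicle control.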

MARIMO = test system: MARIMO
Method in brief: as §1

MOLM14 = test system: MOLM14
Method in brief: as §1

OCI-AML2 = test system: OCI-AML2
Method in brief: as §1

Row | SMILES | cell viability (K562; SRSF2 genotype: SRSF2 P95H/wt) | cell viability (K562; SRSF2 genotype: SRSF2 wt/wt) | cell viability (MARIMO; SRSF2 genotype: SRSF2 P95H/wt) | cell viability (MARIMO; SRSF2 genotype: SRSF2 wt/wt) | cell viability (MOLM14; SRSF2 genotype: SRSF2 P95H/wt) | cell viability (MOLM14; SRSF2 genotype: SRSF2 wt/wt) | cell viability (OCI-AML2; SRSF2 genotype: P95H/wt) | cell viability (OCI-AML2; SRSF2 genotype: wt/wt)
1 | CCCCCCCCCCCCCCCCCCCCCC(=O)O [Behenic Acid] | 101% and 91.8% | 103% | 97.7% | 112% | 104% | 108% | 91.8% | 102%
2 | C[C@H]1Oc2cc(cnc2N)-c2c(nn(C)c2C#N)CN(C)C(=O)c2ccc(F)cc21 | 102% and 95.5% | 99.1% | 91.1% | 91% | 119% | 106% | 94.9% | 104%
3 | CN1CCN(c2ccc3nc(-c4c(N)c5c(F)cccc5[nH]c4=O)[nH]c3c2)CC1 [Dovitinib (TKI258) Lactate] | 5.06% and 10.2% | 8.08% | 9.85% | 12% | 0.28% | 0.3% | 0.28% | 0.65%
4 | Cc1ccc(C)c(OCCCC(C)(C)C(=O)O)c1 [Gemfibrozil (Lopid)] | 108% and 109% | 108% | 107% | 106% | 106% | 109% | 106% | 110%
5 | OC[C@H]1O[C@H](O[C@H]2O[C@H](CO)[C@@H](O)[C@H](O)[C@H]2O)[C@H](O)[C@@H](O)[C@@H]1O [D-(+)-Trehalose dihydrate] | 103% and 99.5% | 102% | 106% | 111% | 104% | 108% | 105% | 108%
6 | Cc1cc(Nc2ncc(Cl)c(Nc3ccccc3S(=O)(=O)C(C)C)n2)c(OC(C)C)cc1C1CCNCC1 [Ceritinib (LDK378)] | 0.29% and 0.22% | 0.14% | 0.2% | 0.23% | 0.06% | 0.11% | -0.03% | 0.01%
7 | Cc1cc(Nc2ncnc3ccc(-c4ccc(CNCCS(C)(=O)=O)o4)cc23)ccc1Oc1ccn2ncnc2c1 [HER2 Inhibitor 1] | 96.3% and 102% | 105% | 107% | 108% | 93% | 101% | 95.7% | 89.6%
8 | Nc1nc(N)c2nc(-c3cccc(O)c3)cnc2n1 | 80.3% and 89.9% | 83.4% | 63.7% | 59.2% | 57.2% | 57.8% | 48.7% | 53.1%
9 | CC[C@H]1OC(=O)C[C@@H](O)[C@H](C)[C@@H](O[C@@H]2O[C@H](C)[C@@H](O)[C@H](N(C)C)[C@H]2O)[C@@H](CCN2C[C@H](C)C[C@H](C)C2)C[C@@H](C)C(=O)/C=C/C(C)=C/[C@@H]1CO[C@@H]1O[C@H](C)[C@@H](O)[C@@H](OC)[C@H]1OC [Tilmicosin] | 96.5% and 94.4% | 99.4% | 95.6% | 106% | 98.5% | 103% | 93.3% | 105%
10 | NC(=O)c1cnccn1 [Pyrazinamide (Pyrazinoic acid amide)] | 107% and 105% | 110% | 104% | 114% | 103% | 105% | 95.6% | 109%
11 | CN1CCC(c2c(O)cc(O)c3c(=O)cc(-c4ccccc4Cl)oc23)C(O)C1 (stereo not drawn) [Flavopiridol (Alvocidib) HCl] | 5.96% and 15.8% | 7.9% | 11.1% | 4.66% | 3.87% | 0.54% | 5.83% | 16.3%

From the supplement of paper PMC10981050
